Measured values from PubChem BioAssay (NCI).
About 83,000 compounds went through this panel and 20% of them were active in at least one assay; those are over-represented in the sample as a whole.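 A percent growth of 40 corresponds to 60% growth inhibition; 0 means no net growth; -100 means all cells died. Active threshold: below 10.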 A number with no mark means an inactive call. Active and inactive are the calls of the source.

test system: MCF7 breast; test: NCI-60 one-dose screen, 48 h (100 = growth as untreated, 0 = no growth, -100 = all killed); details: 10 µM

SMILES | growth
COc1cc(OC)cc(-c2cncn2-c2ccc(-c3nc4cc(OC)cc(OC)c4s3)cc2)c1 | 20.9%
c1ccc2c(c1)oc1c3cccnc3ccc21 | 13%
CC(=O)CSC(C)=O | 93%
COc1ccc(-c2nn(-c3cccc(NC(=O)Nc4ccc(Cl)c(C(F)(F)F)c4)c3)cc2-c2ccncc2)cc1Cl | 1.57% (active)
CC(=O)OCc1cc(-c2nc3ccccc3[nH]c2=O)nn1-c1ccc(Cl)cc1 | 85.9%
COc1ccc(-c2nn(-c3cccc(NC(=O)c4ccc(N5CCOCC5)c(C(F)(F)F)c4)c3)cc2-c2ccncc2)cc1Cl | 53%
COc1ccc(-c2nn(-c3cccc(NC(=O)Nc4cccc(C(F)(F)F)c4)c3)cc2-c2ccncc2)cc1Cl | 5.79% (active)
CC(C)=CCc1ccc(O)c(=O)cc1C(C)C | 21.5%
CCOC1(OCC)OC(c2ccccc2)=C(C#N)C(/C=C\c2ccccc2)C1(OCC)OCC (stereo not drawn) | 77.4%
O=C(O)c1ccc(P(=O)(O)O)c([N+](=O)[O-])c1 | 99.3%
O=c1[nH]c2ccc(Cl)cc2c2ccccc12 | 93.1%
CCOC(=O)c1ccoc1 | 95.1%
COc1ccc(Nc2ccnc(NCCNc3ccnc4cc(Cl)ccc34)n2)cc1 | 14.3%
N=c1c2c(-c3ccccc3)c(-c3ccccc3)n(Cc3ccccc3)c2ncn1CCCO | 2.77% (active)
COc1cc(Cl)cc(-c2nn(-c3cccc(NC(=O)Nc4ccc(Cl)c(Cl)c4)c3)cc2-c2ccncc2)c1 | 4.66% (active)
Cc1ccc(NC(=O)NC2CCCCC2)cc1 | 93.8%
COc1cc(NC(=O)c2sc3nc4c(cc3c2N)C(O)CCC4)cc(OC)c1 (stereo not drawn) | 50.7%
N#Cc1c(C#N)c(SSc2c(C#N)c(C#N)c(N)n2-c2ccccc2)n(-c2ccccc2)c1N | 104%
COc1cc(-c2cc(/C=C/C(=O)c3ccc(Cl)c(Cl)c3)[nH]n2)cc(OC)c1OC | 19.3%
Nc1ccccc1NC(=O)CCCCC(=O)Nc1ccc2c(c1)/C(=C/c1ccc[nH]1)C(=O)N2 | 35%
COc1cc(NC(=O)CSc2nc3ccccc3c(=O)n2CCc2ccccc2)cc(OC)c1OC | 51%
O=[P@@]1(c2ccccc2)O[C@H](COCc2ccccc2)[C@@H](OCc2ccccc2)[C@H](OCc2ccccc2)[C@H]1O | 51%
Cc1ccc(C(=O)Nc2cccc(F)c2)cc1NC(=O)C1(c2ncnc3[nH]ccc23)CC1 | 87.1%
O=C(O)c1ccc(Cl)cc1Nc1ccc(F)cc1 | 76.7%

test system: HCT-116 colon; test: as above; details: 10 µM

SMILES | growth
COc1ccc(C2CC(c3ccc(N(C)C)cc3)=NN2c2ccc(S(N)(=O)=O)cc2)cc1 (stereo not drawn) | 18.7%
COc1ccc(-c2nc(-c3nc4ccc(OC)cc4[nH]3)cc3c2[nH]c2ccccc23)cc1 | 21.3%
COc1cc(C(=O)N2CCN(c3ccccc3OC)CC2)c(N)cc1OCCCN1CCN(c2ccccc2OC)CC1 | 81.9%
COc1cc(-c2nc(Nc3nc4ccccc4s3)[nH]c(=O)c2C#N)cc(OC)c1O | 94.7%
ClCC#CCSc1ncnc2c1ncn2CC#CCCl | -49% (active)
Cc1ccc(S(=O)(=O)Oc2ccc3c4c(c(=O)oc3c2)CCCCC4)cc1 | 36.7%
O=C1Nc2ccccc2C1=NC1CCCCC1 | 105%
O=c1cc(-c2ccccc2)[nH]n1-c1nc2ccccc2[nH]1 | 32.1%
COc1ccc(-c2nc3sc(-c4ccccc4)c(-c4ccccc4)n3c2/C=C/C(=O)c2ccccn2)cc1 | 67.2%
CC(C)C[C@H](NC(=O)[C@H](Cc1cccc2ccccc12)NS(=O)(=O)c1cccc2cccnc12)B(O)O | -91.2% (active)
NC(=S)N=Nc1c(O)c2ccccc2c2ccccc12 | 32%
CCN(CC)CCSCCCNc1c2ccc(Cl)cc2nc2ccc(OC)cc12 | -55.9% (active)
Cc1cccc(NC2=C(C#N)C(=O)NC3(CCCC3)S2)c1 | 105%
c1ccc2c(-c3nc(N4CCOCC4)c4c5c(sc4n3)CCCCCC5)cccc2c1 | 109%
COC(=O)[C@@H]1[C@H](O)[C@H](C)[C@H](O)[C@@](C)(O)/C=C\C=C(C)C(=O)Nc2c(C)c(OC(C)=O)c3c(c2O)C(=O)C(C)=C2OCOC(=C23)C(C)=C[C@@](C)(O)[C@H](O)[C@@H](C)[C@H]1OC(C)=O | 114%
COc1cc(OC)cc(-c2cncn2-c2ccc(-c3nc4cc(OC)cc(OC)c4s3)cc2)c1 | 36.8%
c1ccc2c(c1)oc1c3cccnc3ccc21 | 84.4%
CC(=O)CSC(C)=O | 98%
COc1ccc(-c2nn(-c3cccc(NC(=O)Nc4ccc(Cl)c(C(F)(F)F)c4)c3)cc2-c2ccncc2)cc1Cl | 8.61% (active)
CC(=O)OCc1cc(-c2nc3ccccc3[nH]c2=O)nn1-c1ccc(Cl)cc1 | 100%

SMILES | growth
COc1ccc(-c2nn(-c3cccc(NC(=O)c4ccc(N5CCOCC5)c(C(F)(F)F)c4)c3)cc2-c2ccncc2)cc1Cl | 55.5%
COc1ccc(-c2nn(-c3cccc(NC(=O)Nc4cccc(C(F)(F)F)c4)c3)cc2-c2ccncc2)cc1Cl | 9.6% (active)
CC(C)=CCc1ccc(O)c(=O)cc1C(C)C | 17.3%
CCOC1(OCC)OC(c2ccccc2)=C(C#N)C(/C=C\c2ccccc2)C1(OCC)OCC (stereo not drawn) | 53.9%
O=C(O)c1ccc(P(=O)(O)O)c([N+](=O)[O-])c1 | 113%
O=c1[nH]c2ccc(Cl)cc2c2ccccc12 | 38.4%
CCOC(=O)c1ccoc1 | 97.1%
COc1ccc(Nc2ccnc(NCCNc3ccnc4cc(Cl)ccc34)n2)cc1 | 3.11% (active)
N=c1c2c(-c3ccccc3)c(-c3ccccc3)n(Cc3ccccc3)c2ncn1CCCO | 13.3%
COc1cc(Cl)cc(-c2nn(-c3cccc(NC(=O)Nc4ccc(Cl)c(Cl)c4)c3)cc2-c2ccncc2)c1 | 9.22% (active)
Cc1ccc(NC(=O)NC2CCCCC2)cc1 | 105%
COc1cc(NC(=O)c2sc3nc4c(cc3c2N)C(O)CCC4)cc(OC)c1 (stereo not drawn) | 84.2%
N#Cc1c(C#N)c(SSc2c(C#N)c(C#N)c(N)n2-c2ccccc2)n(-c2ccccc2)c1N | 104%
COc1cc(-c2cc(/C=C/C(=O)c3ccc(Cl)c(Cl)c3)[nH]n2)cc(OC)c1OC | 36%
Nc1ccccc1NC(=O)CCCCC(=O)Nc1ccc2c(c1)/C(=C/c1ccc[nH]1)C(=O)N2 | 82.7%
COc1cc(NC(=O)CSc2nc3ccccc3c(=O)n2CCc2ccccc2)cc(OC)c1OC | -0.608% (active)
O=[P@@]1(c2ccccc2)O[C@H](COCc2ccccc2)[C@@H](OCc2ccccc2)[C@H](OCc2ccccc2)[C@H]1O | 69.8%
Cc1ccc(C(=O)Nc2cccc(F)c2)cc1NC(=O)C1(c2ncnc3[nH]ccc23)CC1 | 44.5%
O=C(O)c1ccc(Cl)cc1Nc1ccc(F)cc1 | 72.8%
